Assay results taken from PubChem BioAssay (NCI).
This is part of a sample that, as a whole, favours compounds with a hit. Of some 79,000 tested, about 15% had one in any assay. Active and inactive are the calls of the source. Rule as the data show it: active = growth inhibition above about 70%; inactive = the rest. Where a SMILES comes first, the peptide text is derived from it. [ ]: non-standard residue; d: D form. Abu = CC[CH](N)C(=O)O

Legend:
[1] = NCI Yeast Anticancer Drug Screen. Data for the rad50 strain (AID 155);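 also: 0% = growth of vehicle-only cultures of the same strain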; settings: S. cerevisiae rad50 strain growth inhibition; at 50.0 µM; hits give high values
Summary of the method: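 Genetically altered yeast (DNA repair pathway); compound treatment; growth inhibition vs vehicle ctrl.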

[2] = NCI Yeast Anticancer Drug Screen. Data for the mec2-1 strain (AID 157); settings: S. cerevisiae mec2-1 strain, at 50.0 µM, hits give high values
Summary of the method: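 Cells of the genetically defined mec2-1 yeast strain are incubated with test compound. Inhibition of growth is calculated against vehicle-treated controls.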

[3] = NCI Yeast Anticancer Drug Screen. Data for the sgs1 mgt1 strain (AID 161);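 also: 0% = growth of cultures given vehicle only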; settings: S. cerevisiae sgs1 mgt1 strain, at 50.0 µM, hits give high values
Summary of the method: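 Mutant yeast exposed to compound; growth scored against vehicle-only wells.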

[4] = NCI Yeast Anticancer Drug Screen. Data for the cln2 rad14 strain (AID 165);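 also: 0% = growth equal to vehicle treated cultures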; settings: S. cerevisiae cln2 rad14 strain, at 50.0 µM, hits give high values
Summary of the method: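 The screen exposed genetically defined yeast (cln2 rad14) to test compounds and scored growth inhibition relative to vehicle-treated controls.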

[5] = NCI Yeast Anticancer Drug Screen. Data for the bub3 strain (AID 167); settings: S. cerevisiae bub3 mutant strain, at 50.0 µM, hits give high values
Summary of the method: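 Yeast carrying a defined mutation is treated with each compound, and growth is compared with that of vehicle-exposed cells to give inhibition.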

[6] = NCI Yeast Anticancer Drug Screen. Data for the mlh1 rad18 strain (AID 175); settings: S. cerevisiae mlh1 rad18 strain growth inhibition; at 50.0 µM; hits give high values
Summary of the method: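 Compound-treated yeast growth, normalised to vehicle controls. Strain bears defined DNA repair mutations.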

Measured: growth inhibition

CN(CC1=C(O)C(=O)C(CN(C)Cc2c(O)ccc3ccccc23)=C(O)C1=O)Cc1c(O)ccc2ccccc12
inactive: [1] 30.7% | [2] 4.85% | [3] 34.1% | [4] -1.25% | [5] 5.3% | [6] 28.9%

NC1CCCCC1N.O=NN1CCCCCC1(P(=O)([O-])[O-])P(=O)([O-])[O-].[Na+].[Pt+2]
inactive: [1] -34.9% | [2] 20% | [3] -14.6% | [4] -19.3% | [5] -12.6% | [6] -10.4%

CC(=O)Oc1ccc(/C=C/c2ccccn2)cc1
inactive: [1] 6.6% | [2] -1.75% | [3] -1.5% | [4] -55.1% | [5] 3.75% | [6] 15.3%

O=C(N/N=C\c1ccc(Cl)cc1Cl)c1ccccc1S
inactive: [1] -59.4% | [2] 6.45% | [3] -4.55% | [4] -0.2% | [5] -13.2% | [6] 5%

NC(=O)CCN(CCC(N)=O)c1ccc2c(c1)C(=O)c1ccccc1-2
inactive: [1] -7.3% | [2] -6.05% | [3] -8% | [4] -22.9% | [5] 15.5% | [6] -14.9%

COC1=C(N=[N+]=[N-])C(=O)c2ccccc2C1=O
inactive: [1] 38% | [2] 8.95% | [3] 7.25% | [4] -34.2% | [5] -6.8% | [6] 16.1%

O=C1/C(=C/c2ccc(Cl)cc2)COc2ccc(Br)cc21
inactive: [1] 26.1% | [2] 4.85% | [3] -5.1% | [4] 6.7% | [5] 1.8% | [6] -2.45%

CC(C)C(=O)C(C)(C)CCc1ccccn1
inactive: [1] -23.4% | [2] -24.8% | [3] -28.6% | [4] -15.8% | [5] -12.2% | [6] -8.35%

O=C(O)c1cc(O)c(C(=O)O)cc1O
inactive: [1] -3.2% | [2] -9.15% | [3] -18.6% | [4] -15.2% | [5] -3.25% | [6] 0.3%

COC(=O)n1oc2c(Br)cc(Br)cc2c1=O
inactive: [1] -4.15% | [2] -10.4% | [3] 1.45% | [4] -6.85% | [5] -0.2% | [6] 0.8%

Nc1nc(-c2ccccc2)cc(-c2cc(-c3ccccc3)nc(N)n2)n1
inactive: [1] 12.8% | [2] -8.35% | [3] -18.9% | [4] -1.5% | [5] -5.95% | [6] 10.3%

CC(=O)C1=C(C)Cn2c(=O)c3ccccc3c(=O)n2C1
inactive: [1] -4.7% | [2] -18.5% | [3] -10.7% | [4] 10% | [5] -15.7% | [6] -0.05%

O=C(O)c1ccccc1SC(Sc1ccccc1C(=O)O)c1ccccc1
inactive: [1] -11.8% | [2] -10.7% | [3] -2.35% | [4] -7.85% | [5] 12.1% | [6] 10.6%

CC(=O)Nc1ccc(N(C)C)cc1Cl
inactive: [1] -24.6% | [2] -17.2% | [3] -13.7% | [4] -17.1% | [5] -1.8% | [6] -16.1%

CCCCCCCCCCCCNC(C)C1=C(O)c2ccccc2C(=O)C1=O (configuration not stated)
inactive: [1] 52.6% | [2] 20.3% | [3] 50% | [4] 25.9% | [5] 15% | [6] 44.9%

Cc1cc(=O)[nH]c(NN2C(Cl)C(=O)C2c2cccc([N+](=O)[O-])c2)n1 (configuration not stated)
inactive: [1] 18.1% | [2] -32.5% | [3] -0.3% | [4] -7.1% | [5] -7.45% | [6] -33.6%

CC1(C)c2ccccc2C(=O)c2ccccc21
inactive: [1] 8.1% | [2] 6.65% | [3] 2.6% | [4] -4.6% | [5] -2.75% | [6] 5.45%

Clc1ccc(Cl)s1
inactive: [1] 34.5% | [2] 3.55% | [3] 20.3% | [4] 18.6% | [5] 14% | [6] 26.1%

CCC(N)C(=O)NC(C(N)=O)C(C)C (configuration not stated) (H-[Abu]-Val-NH2; configuration not given here)
inactive: [1] 11.1% | [2] -9.75% | [3] -1.55% | [4] -42.4% | [5] -4.7% | [6] 13.2%

Cc1nc(C)c(N2CCN(CN)CC2)c(=O)[nH]1
inactive: [1] -45.2% | [2] -32.8% | [3] -48% | [4] 30.6% | [5] 14.3% | [6] -72.3%

CC1C(=O)CCC2C1(C)CCC1C2(C)CCC2(C)C3CC(C)(C)CCC3(C)CCC12C (configuration not stated)
inactive: [1] 18.4% | [2] -9.05% | [3] 17.4% | [4] 9.2% | [5] 22.9% | [6] 16.8%

COc1ccc(Cc2ccc(Cl)cc2)c(OC)c1
inactive: [1] 3.3% | [2] 2.25% | [3] 19.8% | [4] 15.2% | [5] -12.2% | [6] -5.15%

O=CNC(NC=O)NC=O
inactive: [1] -3.4% | [2] -2.2% | [3] -2.15% | [4] 15.2% | [5] -4.3% | [6] 0.95%

O=C(O)c1ccccc1C(=O)CCC(=O)c1ccccc1C(=O)O
inactive: [1] -43.5% | [2] -6.75% | [3] 14.3% | [4] -8.95% | [5] -0.05% | [6] 1.25%

CSCCNC(=O)CS(=O)(=O)c1ccc(N)cc1
inactive: [1] -10.3% | [2] -25.9% | [3] -7.65% | [4] -13.2% | [5] -2.35% | [6] -14.9%

CCC1=C(O)C(=O)C(C)(C)C1=O
inactive: [1] -5.85% | [2] -5.2% | [3] -3.15% | [4] -2.7% | [5] 15.9% | [6] 9.45%

Nc1nc2ccc(Br)cc2s1
inactive: [1] 9.3% | [2] 26.6% | [3] 35.9% | [4] 11.6% | [5] 32.5% | [6] 32.4%

CCOc1ccc(NC(=S)NC=C(C#N)C#N)cc1
inactive: [1] -17.8% | [2] -12.6% | [3] -9.55% | [4] -4.9% | [5] 7.75% | [6] -5.75%

O=[N+]([O-])c1ccc(/C(CBr)=N/N2CCCCCC2)cc1
inactive: [1] -1.05% | [2] -16.9% | [3] -19.7% | [4] 7.9% | [5] -15.8% | [6] -4.55%

CCCCC1C/C=C/C=C/C=C/C=C/C(OC2OC(C)C(O)C(N)C2O)CC2OC(O)(CC(O)CC3OC3/C=C/C(=O)O1)CC(O)C2C(=O)O (configuration not stated)
inactive: [1] 30.6% | [2] 9.5% | [3] 2.75% | [4] 17.6% | [5] -1.7% | [6] 11.2%

C#CCN(C(=O)C(F)(F)F)C(/C=C\C(=O)OC)(C(=O)OCC)C(=O)OCC
inactive: [1] -10.3% | [2] -24.9% | [3] -0.45% | [4] -4.5% | [5] -17.2% | [6] -2.55%

O=C(O)CCSCCCCCCCCCCCCSCCC(=O)O
inactive: [1] 16.5% | [2] 18.9% | [3] 18.4% | [4] 18.8% | [5] -3.65% | [6] 25.8%

O=C(O)c1cc(=O)c2c([nH]c3ccccc32)s1
inactive: [1] -4.9% | [2] -18.7% | [3] -14.6% | [4] 5.25% | [5] -14.3% | [6] 13.3%

NC(=S)N/N=C/c1ccc2c(c1)OCO2
inactive: [1] 1.55% | [2] 25.8% | [3] 9% | [4] 47.4% | [5] 22.9% | [6] 13.1%

CCOC(=O)C(=CNc1cccc(N)n1)C(=O)OCC
inactive: [1] -3.35% | [2] -17.9% | [3] 28% | [4] -8.55% | [5] 20.4% | [6] 5.75%

Cc1cccc(NS(=O)(=O)c2ccc(Cl)cc2)c1C
active: [1] 98.5% | [2] 98.3% | [3] 98.2% | [4] 98.3% | [5] 98.4% | [6] 98.7%

CCCOC(=O)CNC(=O)OC(C)(C)C
inactive: [1] 17.6% | [2] 14.8% | [3] 1.15% | [4] 0.55% | [5] -4.95% | [6] -4.35%
